From publication PMC5540273 (PLoS ONE, 2017) come the findings set out here.

Settings in all cases: concentration: 1 μM, replicates: in singlicate; n = 1
The subject of test [1] is EPHA7.
Test [2] concerns EPHA8.
The test system of test [3] is EPHB1.
Test [4] relates to EPHB2.
Test [5] deals with EPHB3.
Test [6] has as its system EPHB4.
In test [7] the test system is EPHB6.
In test [8] the test system is ERBB2.
Test [9] deals with ERBB3.
In test [10] the test system is ERBB4.
The test system of test [11] is T1, ERK1.
T1 construct: gene MAPK3

Test [12] concerns T2, ERK2.
T2 construct: gene MAPK1

The subject of test [13] is T3, ERK3.
T3 construct: gene MAPK6

Test [14] concerns T4, ERK4.
T4 construct: gene MAPK4

The subject of test [15] is T5, ERK5.
T5 construct: gene MAPK7

For test [16], the system named is T6, ERK8.
T6 construct: gene MAPK15

The subject of test [17] is ERN1.
Test [18] deals with T7, FAK.
T7 construct: gene PTK2

Test [19] concerns FER.
Test [20] deals with FES.
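Further: KINOMEscan kinase panel screen.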

Regarding `O=C(Nc1cccc(Oc2ccc3nc(NC(=O)C4CC4)cn3n2)c1)c1ccccc1C(F)(F)F`, the “%Inh” value in test [1] amounted to 0%; in [2], 29%; in [3], 6%; in [4], 19%; in [5], 7%; in test [6], 10%. Also, the “%Inh” value in [7] worked out at 31%; in [8] it was 25%; in test [9], 52%; in test [10], 20%; in [11], 0%; in test [12], 0%. Besides, the “%Inh” value was 0% in test [13]; 0% in test [14]; 0% in test [15]; 20% in test [16]; 0% in test [17]; 9% in [18]. For the same molecule, the “%Inh” value in [19] is 0%; in test [20], 22%.

In the case of `C[C@@H](Oc1cc(-n2cnc3cc(-c4ccnc(NCCS(C)(=O)=O)c4)ccc32)sc1C(N)=O)c1ccccc1Cl` [GSK907232], the “%Inh” value was found to be 6% in [1]; 23% in [2]; 19% in [3]; 0% in test [4]; 10% in [5]; 3% in test [6]. The “%Inh” value in [7] is 60%; in [8] it was 0%; in test [9] it was 0%; in test [10], 0%; in [11] it was 0%; in test [12], 0%. The “%Inh” value in [13] is given as 0%; in test [14] it was 19%; in [15] it was 0%; in test [16], 76%; in [17], 0%; in [18], 0%. In addition, the “%Inh” value in test [19] worked out at 21%; in test [20], 0%.

On to `COc1cccc(NC(=O)NC2CCN(c3ccnc(Nc4cc(OC)c(OC)c(OC)c4)n3)C2)c1` (centres unmarked) [GSK1379763], for which the “%Inh” value in test [1] is 6%; in [2] it was 4%; in test [3], 11%; in test [4] it was 8%; in test [5] it was 0%; in [6] it was 7%. Further, the “%Inh” value is 94.3% in test [7]; 0% in test [8]; 0% in test [9]; 30% in test [10]; 0% in test [11]; 0% in test [12]. Also, the “%Inh” value in test [13] is 7%; in [14] it was 25%; in test [15], 0%; in test [16], 0%; in test [17] it was 7%; in [18] it was 0%. Further, the “%Inh” value in test [19] is recorded as 0%; in test [20] it was 8%.

With `COc1cc(Nc2nccc(-c3c(-c4cccc(NC(=O)c5c(F)cccc5F)c4)nn4ncccc34)n2)cc(OC)c1OC` [GSK327238], the “%Inh” value in test [1] amounted to 9%; in [2], 56%; in test [3], 35%; in test [4], 93%; in test [5], 0%; in test [6], 15%. For the same molecule, the “%Inh” value in test [7] is recorded as 97.4%; in test [8] it was 98.6%; in [9] it was 96%; in [10], 99.4%; in test [11], 6%; in [12] it was 15%. For the same molecule, the “%Inh” value in test [13] is recorded as 3%; in [14], 29%; in test [15], 68%; in test [16], 0%; in [17], 30%; in test [18], 38%. The “%Inh” value in test [19] is on record as 77%; in test [20], 50%.

Regarding `O=C(Nc1n[nH]c2cc(-c3ccoc3)ccc12)C1CC1` [SB-738481], the “%Inh” value in test [1] was 0%; in test [2], 31%; in test [3], 0%; in [4], 0%; in test [5] it was 0%; in test [6], 5%. Also, the “%Inh” value in test [7] was 10%; in test [8], 0%; in test [9] it was 0%; in [10], 0%; in test [11], 0%; in test [12], 0%. Also, the “%Inh” value stood at 0% in [13]; 0% in test [14]; 0% in test [15]; 84% in test [16]; 0% in test [17]; 7% in test [18]. In addition, the “%Inh” value is reported as 0% in test [19] and 5% in test [20].

`COc1cc(Nc2ncc3c(C)nc(-c4cc5ccccc5[nH]4)n3n2)cc(OC)c1OC` [GW869516]: the “%Inh” value stood at 0% in test [1]; 4% in [2]; 58% in [3]; 36% in test [4]; 0% in test [5]; 47% in [6]. For the same molecule, the “%Inh” value in test [7] is 0%; in [8] it was 14%; in test [9] it was 26%; in test [10] it was 34%; in test [11], 0%; in test [12] it was 0%. In addition, the “%Inh” value is given as 42% in [13]; 38% in [14]; 7% in test [15]; 0% in [16]; 0% in test [17]; 6% in test [18]. Also, the “%Inh” value in test [19] and in test [20] was 0% each time.

In the case of `Nc1ncnc2c1nc(-c1ccccc1)n2-c1ccccc1` [SKF-97293], the “%Inh” value in [1] is on record as 0%; in [2] it was 7%; in [3], 15%; in [4], 0%; in test [5], 29%; in test [6], 10%. The “%Inh” value in [7] came to 16%; in test [8], 14%; in test [9], 43%; in test [10], 0%; in [11], 12%; in test [12], 10%. Also, the “%Inh” value in [13] came to 0%; in [14], 0%; in [15], 6%; in [16] it was 13%; in [17] it was 35%; in test [18], 14%. Further, the “%Inh” value in test [19] turned out to be 8%; in test [20], 30%.

For `Cc1ccc(C(=O)Nc2ccc(Nc3ccnc4cc(-c5nccs5)ccc34)cc2O)cc1.Cl` [GW494702], the “%Inh” value in test [1] turned out to be 0%; in [2], 0%; in [3] it was 11%; in test [4], 21%; in [5] it was 20%; in test [6], 12%. Further, the “%Inh” value stood at 50% in [7]; 42% in test [8]; 21% in test [9]; 10% in test [10]; 0% in test [11]; 0% in [12]. Besides, the “%Inh” value was determined as 0% in test [13]; 0% in [14]; 0% in [15]; 11% in [16]; 0% in test [17]; 0% in test [18]. The “%Inh” value in test [19] was 34%; in test [20] it was 24%.

With `CCn1c(-c2nonc2N)nc2c(C#CC(C)(C)O)ncc(OCCCCN)c21.O=C(O)C(F)(F)F.O=C(O)C(F)(F)F` [GSK507274], the “%Inh” value in test [1] came to 0%; in [2], 3%; in test [3], 0%; in test [4] it was 0%; in test [5], 27%; in test [6], 29%. Also, the “%Inh” value in [7] is reported as 6%; in test [8], 5%; in [9] it was 0%; in test [10] it was 41%; in test [11], 0%; in [12], 1%. Further, the “%Inh” value in test [13] is 6%; in test [14] it was 8%; in [15], 0%; in [16] it was 10%; in [17], 0%; in [18], 0%. Moreover, the “%Inh” value in [19] is on record as 0%; in test [20], 9%.

Regarding `COCCOCCOc1cc2ncc3c4ccc(C#N)cc4[nH]c3c2cc1OC`, the “%Inh” value is 11% in [1]; 9% in [2]; 6% in test [3]; 23% in test [4]; 11% in test [5]; 25% in test [6]. Besides, the “%Inh” value turned out to be 56% in [7]; 34% in test [8]; 0% in [9]; 0% in test [10]; 9% in [11]; 6% in test [12]. Besides, the “%Inh” value in test [13] came to 2%; in test [14] it was 0%; in test [15] it was 0%; in test [16], 36%; in [17], 0%; in test [18] it was 16%. Besides, the “%Inh” value in [19] is on record as 0%; in [20] it was 17%.
